From PubChem BioAssay (NCI)
About 83,000 compounds went through this panel and 20% of them were active in at least one assay; those are over-represented in the sample as a whole.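 Treatment: one concentration, 48 hours, 96-well format. Scoring: percent growth, with anything below 10 considered active.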 Values without a mark were called inactive. Active and inactive are the calls of the source.

Legend:
Experiment in all cases: NCI-60 one-dose screen, 48 h (100 = growth as untreated, 0 = no growth, -100 = all killed)
Settings in all cases: 10 µM unless noted
EKVX NSCLC = tested on: EKVX NSCLC
SN12C renal = tested on: SN12C renal
UO-31 renal = tested on: UO-31 renal
TK-10 renal = tested on: TK-10 renal
ACHN renal = tested on: ACHN renal
CAKI-1 renal = tested on: CAKI-1 renal
A498 renal = tested on: A498 renal
CCRF-CEM leukemia = tested on: CCRF-CEM leukemia
MOLT-4 leukemia = tested on: MOLT-4 leukemia
SR leukemia = tested on: SR leukemia

Compound	growth (EKVX NSCLC)	growth (SN12C renal)	growth (UO-31 renal)	growth (TK-10 renal)	growth (ACHN renal)	growth (CAKI-1 renal)	growth (A498 renal)	growth (CCRF-CEM leukemia)	growth (MOLT-4 leukemia)	growth (SR leukemia)
O=C(CCc1nnc(SCc2ccccc2)s1)c1nc2ccccc2[nH]1	93.8%	92.7%	74.3%	95.8%	94.4%	90.7%	72.7%	68.1%	70.1%	74.4%
CSc1ccc2c(c1)N(CCC1CCCCN1C)c1ccccc1S2 (stereo not given)	67.5%	48%	28.2%	66.4%	25.8%	32.9%	84%	35.3%		14.2%
CC[C@]1(O)CC2CN(CCc3c([nH]c4ccccc34)[C@@](C(=O)OC)(c3cc4c(cc3OC)N(C)[C@H]3[C@@](O)(C(=O)OC)[C@H](OC(C)=O)[C@]5(CC)C=CCN6CC[C@]43[C@@H]65)C2)C1 (stereo not given in full)	49.6%	39.6%	18.9%	62.6%	21.9%	26.8%	-15.6% (active)	10.7%		10.2%
Cc1cc(C)c2c(c1)N1OC(C2)C[C@H]1/C=C/c1ccccc1 (stereo not given in full)	90%	92.2%	79.1%	108%	112%	85.6%	99.9%	92.9%	77.7%	83.2%
C[n+]1c2ccccc2c(Nc2ccc(N3CCCCC3)cc2)c2[nH]c3ccccc3c21	-56.1% (active)	-82.7% (active)	-97.5% (active)	-79.4% (active)	-96.2% (active)	-96.8% (active)	-88.3% (active)	-49.3% (active)		-70.1% (active)
COc1ccc(/C=C2\NC(=S)NC2=O)cc1	101%	101%	73.6%	113%	94%	98.7%	89%	105%		110%
CCC(c1ccccc1)c1noc(CCN(CC)CC)n1 (stereo not given)	105%	100%	85.5%	96.7%	101%	94.1%	101%	48.2%		69.2%
COc1ccc2c(c1)nc(N)c1c3cc(C)c(C)cc3cn21	72%	84.1%	59.6%	108%	71.4%	59.2%	79.7%		69.2%	
Cc1cc([N+](=O)[O-])c(C)cc1C(=O)O	112%	105%	85.4%	105%	99.8%	97.4%	96.6%		112%	
COc1cc2c(c(OC)c1OC)-c1ccc(NN(C(=O)c3ccccc3)C(=O)c3ccccc3)c(=O)cc1[C@@H](NC(C)=O)CC2 (tested in a mixture with another compound)	30.8%	64.8%	62.3%	40.8%	63%	-2.24% (active)	15.1%	41.9%		18.1%
COc1ccc2c(c1)[nH]c(=O)c1c3cc(OC)c(OC)cc3cn21	36.9%	35.6%	35.1%	27.1%	24.7%	-9.25% (active)	34.4%	-83.5% (active)	7.2% (active)	64.9%
